Data published in PubChem BioAssay (NCI).
About 83,000 compounds went through this panel and 20% of them were active in at least one assay; those are over-represented in the sample as a whole.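 Single-dose data. Exposure time 48 hours. Values below 10 considered active.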 Activity calls are given as the source filed them.

Tests used:
Test in all cases: NCI-60 one-dose screen, 48 h (100 = growth as untreated, 0 = no growth, -100 = all killed)
Conditions in all cases: 10 µM unless noted
SK-MEL-2 melanoma = system: SK-MEL-2 melanoma
EKVX NSCLC = system: EKVX NSCLC
SN12C renal = system: SN12C renal
UO-31 renal = system: UO-31 renal
TK-10 renal = system: TK-10 renal
ACHN renal = system: ACHN renal
CAKI-1 renal = system: CAKI-1 renal
A498 renal = system: A498 renal
CCRF-CEM leukemia = system: CCRF-CEM leukemia
MOLT-4 leukemia = system: MOLT-4 leukemia
SR leukemia = system: SR leukemia
RPMI-8226 leukemia = system: RPMI-8226 leukemia
OVCAR-8 ovarian = system: OVCAR-8 ovarian
OVCAR-5 ovarian = system: OVCAR-5 ovarian
OVCAR-4 ovarian = system: OVCAR-4 ovarian
SK-OV-3 ovarian = system: SK-OV-3 ovarian
OVCAR-3 ovarian = system: OVCAR-3 ovarian
HS 578T breast = system: HS 578T breast
NCI/ADR-RES ovarian = system: NCI/ADR-RES ovarian
IGROV1 ovarian = system: IGROV1 ovarian

Measured: growth

CC/C=C\C[C@H](F)C/C=C1/C(=O)C=C[C@@H]1C/C=C\CCCC(=O)O
inactive: SK-MEL-2 melanoma 65.2% | EKVX NSCLC 75.1% | SN12C renal 44.3% | UO-31 renal 57.5% | TK-10 renal 128% | ACHN renal 39.5% | CAKI-1 renal 42.5% | A498 renal 106% | OVCAR-8 ovarian 11.2% | OVCAR-5 ovarian 86.1% | OVCAR-4 ovarian 83.6% | SK-OV-3 ovarian 86.4% | OVCAR-3 ovarian 26.9% | HS 578T breast 84%
active: CCRF-CEM leukemia -7.62% | MOLT-4 leukemia -4.45% | SR leukemia -13.2% | RPMI-8226 leukemia -3.41% | NCI/ADR-RES ovarian 9.24%

Cc1cc2cc3cc(C)c(N(C)C)cc3[n+](C)c2cc1N(C)C
inactive: EKVX NSCLC 52% | SN12C renal 10.7% | UO-31 renal 62.1% | ACHN renal 43.8% | CAKI-1 renal 47.2% | A498 renal 56.9% | CCRF-CEM leukemia 13% | MOLT-4 leukemia 33.9% | SR leukemia 76.9% | OVCAR-8 ovarian 23.4% | OVCAR-5 ovarian 63.4% | OVCAR-4 ovarian 38.5% | SK-OV-3 ovarian 20.2% | HS 578T breast 33.1% | NCI/ADR-RES ovarian 78.4%
active: SK-MEL-2 melanoma -22% | TK-10 renal -17.4% | IGROV1 ovarian -3.39% | OVCAR-3 ovarian -7.45%

CSc1[nH]c2ncnc(N)c2c1C#N
inactive: SK-MEL-2 melanoma 91% | EKVX NSCLC 83.2% | SN12C renal 99.4% | UO-31 renal 76% | TK-10 renal 85.4% | ACHN renal 97.4% | CAKI-1 renal 37.7% | A498 renal 125% | CCRF-CEM leukemia 110% | MOLT-4 leukemia 89.7% | SR leukemia 99.5% | OVCAR-8 ovarian 115% | OVCAR-5 ovarian 87.4% | OVCAR-4 ovarian 94.2% | SK-OV-3 ovarian 92.7% | IGROV1 ovarian 92.4% | OVCAR-3 ovarian 125% | HS 578T breast 130% | NCI/ADR-RES ovarian 86.1%

C=C(CN1CCN(c2cccc(C(F)(F)F)n2)CC1)c1ccc(C(=O)Nc2ccccc2N)cc1
inactive: EKVX NSCLC 47.2% | SN12C renal 15.5% | UO-31 renal 12% | TK-10 renal 41.6% | ACHN renal 34% | CAKI-1 renal 14.3% | A498 renal 35.6% | OVCAR-8 ovarian 18.8% | OVCAR-5 ovarian 34.8% | OVCAR-4 ovarian 32.9% | SK-OV-3 ovarian 21.2% | HS 578T breast 41.1%
active: SK-MEL-2 melanoma -9.9% | CCRF-CEM leukemia -32.1% | MOLT-4 leukemia -14.5% | SR leukemia -20.9% | RPMI-8226 leukemia 4.35% | OVCAR-3 ovarian -38.2% | NCI/ADR-RES ovarian 1.99%

CCN(CC)CC(O)CNc1c2ccc([N+](=O)[O-])cc2nc2cc(OC)c(OC)cc12 (stereo unspecified)
inactive: ACHN renal 11.1% | CAKI-1 renal 16.3% | OVCAR-5 ovarian 10% | NCI/ADR-RES ovarian 51.7%
active: SK-MEL-2 melanoma -48.7% | EKVX NSCLC -27.4% | SN12C renal -34.1% | UO-31 renal 4.89% | TK-10 renal 2.27% | A498 renal -52.9% | CCRF-CEM leukemia 9.53% | MOLT-4 leukemia -9.91% | SR leukemia -7.08% | RPMI-8226 leukemia -13.8% | OVCAR-8 ovarian -2.1% | OVCAR-4 ovarian -39.3% | SK-OV-3 ovarian -42.5% | OVCAR-3 ovarian -37.7% | HS 578T breast -18.2%

COC(=S)SCN(CSC(=S)OC)c1ccc(Cl)cc1
inactive: SK-MEL-2 melanoma 106% | EKVX NSCLC 70.3% | SN12C renal 80.7% | UO-31 renal 66.5% | TK-10 renal 109% | ACHN renal 75.3% | CAKI-1 renal 62.8% | A498 renal 86.8% | CCRF-CEM leukemia 77.7% | MOLT-4 leukemia 81.7% | SR leukemia 123% | RPMI-8226 leukemia 73.1% | OVCAR-8 ovarian 91.3% | OVCAR-5 ovarian 97.1% | OVCAR-4 ovarian 87.6% | SK-OV-3 ovarian 91.6% | OVCAR-3 ovarian 104% | HS 578T breast 88.4% | NCI/ADR-RES ovarian 79.1%

CN1CCN(Cc2ccc(NC(=O)c3cncc(C#Cc4c(N)ncc5ccc(C#N)cc45)c3)cc2C(F)(F)F)CC1
active: EKVX NSCLC -55.3% | SN12C renal 6.26% | UO-31 renal -88.5% | ACHN renal -92.8% | CCRF-CEM leukemia -14.2% | MOLT-4 leukemia -21.3% | SR leukemia -13% | RPMI-8226 leukemia -23% | OVCAR-8 ovarian -40% | OVCAR-5 ovarian -84.5% | OVCAR-4 ovarian -73.9% | IGROV1 ovarian -53.6% | NCI/ADR-RES ovarian -30.5%
inactive: SK-MEL-2 melanoma 57.4% | TK-10 renal 18.3% | CAKI-1 renal 58.3% | A498 renal 43.3% | SK-OV-3 ovarian 127% | OVCAR-3 ovarian 90.9% | HS 578T breast 50.8%

N#Cc1c(N)nc(N)nc1Nc1ccc(Br)cc1
inactive: SK-MEL-2 melanoma 91.1% | EKVX NSCLC 44.1% | SN12C renal 85.1% | UO-31 renal 65.6% | TK-10 renal 125% | ACHN renal 89% | CAKI-1 renal 80.1% | A498 renal 106% | CCRF-CEM leukemia 61.1% | MOLT-4 leukemia 76.5% | SR leukemia 102% | RPMI-8226 leukemia 97% | OVCAR-8 ovarian 101% | OVCAR-5 ovarian 115% | OVCAR-4 ovarian 94.5% | SK-OV-3 ovarian 108% | OVCAR-3 ovarian 97.6% | HS 578T breast 70.1% | NCI/ADR-RES ovarian 104%

CN1CCN(Cc2ccc(NC(=O)c3cncc(C#Cc4cnc(N)c5cccnc45)c3)cc2C(F)(F)F)CC1
active: SK-MEL-2 melanoma -27.1% | UO-31 renal 2.87% | ACHN renal 6.51% | CAKI-1 renal 1.93% | A498 renal -27.5% | SK-OV-3 ovarian -10.9% | HS 578T breast -2.09%
inactive: EKVX NSCLC 14.1% | SN12C renal 11.6% | TK-10 renal 50.1% | CCRF-CEM leukemia 16.9% | MOLT-4 leukemia 18.1% | SR leukemia 15.4% | OVCAR-8 ovarian 29.5% | OVCAR-5 ovarian 12.5% | OVCAR-4 ovarian 36.8% | OVCAR-3 ovarian 34.6% | NCI/ADR-RES ovarian 87%

Cc1ccc(/C=C2\Oc3cc(OCC(=O)c4ccc(Cl)cc4)ccc3C2=O)cc1
inactive: SK-MEL-2 melanoma 79.2% | EKVX NSCLC 107% | SN12C renal 116% | UO-31 renal 73.6% | TK-10 renal 130% | ACHN renal 95.2% | CAKI-1 renal 101% | A498 renal 113% | CCRF-CEM leukemia 176% | MOLT-4 leukemia 102% | SR leukemia 94.7% | RPMI-8226 leukemia 248% | OVCAR-8 ovarian 92.9% | OVCAR-5 ovarian 102% | OVCAR-4 ovarian 119% | SK-OV-3 ovarian 115% | IGROV1 ovarian 57.1% | OVCAR-3 ovarian 94.9% | HS 578T breast 95.4% | NCI/ADR-RES ovarian 102%

CCOC(=O)c1c2c(n3ccc(NC(=O)CCN4CCOCC4)cc13)C(=O)c1ncccc1C2=O
inactive: SK-MEL-2 melanoma 30.9% | EKVX NSCLC 60.4% | SN12C renal 24.2% | UO-31 renal 36% | TK-10 renal 47% | ACHN renal 16.5% | CAKI-1 renal 21.5% | A498 renal 56.2% | CCRF-CEM leukemia 19.3% | MOLT-4 leukemia 18.6% | RPMI-8226 leukemia 31.8% | OVCAR-8 ovarian 48% | OVCAR-5 ovarian 88.9% | OVCAR-4 ovarian 37% | SK-OV-3 ovarian 36.6% | HS 578T breast 52% | NCI/ADR-RES ovarian 40.5%
active: SR leukemia -2.96% | OVCAR-3 ovarian 4.63%

CCC(=O)Oc1ccc(/C(=C(\C)c2ccccc2)c2ccc(OCCN(CC)CC)cc2)cc1
inactive: SK-MEL-2 melanoma 108% | EKVX NSCLC 103% | SN12C renal 84.5% | UO-31 renal 63.3% | TK-10 renal 87.4% | ACHN renal 94.8% | CAKI-1 renal 100% | A498 renal 99.9% | CCRF-CEM leukemia 77.8% | MOLT-4 leukemia 66.4% | SR leukemia 43.9% | OVCAR-8 ovarian 87.9% | OVCAR-5 ovarian 91.7% | OVCAR-4 ovarian 87.5% | SK-OV-3 ovarian 91.4% | IGROV1 ovarian 92.7% | OVCAR-3 ovarian 97.8% | HS 578T breast 51.9% | NCI/ADR-RES ovarian 93%

CCCCCC(=O)Oc1ccc(/C(=C(\C)c2ccccc2)c2ccc(OCCN(CC)CC)cc2)cc1
inactive: SK-MEL-2 melanoma 87.6% | EKVX NSCLC 92.5% | SN12C renal 79.8% | UO-31 renal 48.4% | TK-10 renal 74.6% | ACHN renal 87.9% | CAKI-1 renal 99.7% | A498 renal 84.8% | CCRF-CEM leukemia 63.9% | MOLT-4 leukemia 46.1% | SR leukemia 17.7% | RPMI-8226 leukemia 46.5% | OVCAR-8 ovarian 81.9% | OVCAR-5 ovarian 87.6% | OVCAR-4 ovarian 84% | SK-OV-3 ovarian 75.2% | OVCAR-3 ovarian 86.6% | HS 578T breast 35.6% | NCI/ADR-RES ovarian 74.2%

COc1cccc(-c2nc3sccn3c2-c2ccnc(NCCCNS(=O)(=O)c3ccccc3)c2)c1
inactive: SK-MEL-2 melanoma 27.4% | EKVX NSCLC 42.7% | SN12C renal 31.4% | TK-10 renal 88.2% | ACHN renal 26.9% | CAKI-1 renal 27.8% | A498 renal 57.9% | CCRF-CEM leukemia 12.3% | MOLT-4 leukemia 14.1% | SR leukemia 53.7% | OVCAR-8 ovarian 17.6% | OVCAR-5 ovarian 92% | OVCAR-4 ovarian 27.6% | SK-OV-3 ovarian 79.2% | IGROV1 ovarian 39.6% | OVCAR-3 ovarian 38.7% | HS 578T breast 66.8% | NCI/ADR-RES ovarian 12.7%
active: UO-31 renal 9.36%

C/C(=C(/c1ccc(O)cc1)c1ccc(Cl)cc1)c1ccccc1
active: SK-MEL-2 melanoma -85.1% | EKVX NSCLC -81% | SN12C renal -90.5% | UO-31 renal -100% | TK-10 renal -63.7% | ACHN renal -92.3% | CAKI-1 renal -54.2% | A498 renal -55.1% | CCRF-CEM leukemia -61.2% | MOLT-4 leukemia -29.5% | SR leukemia -27.9% | OVCAR-8 ovarian -53% | OVCAR-5 ovarian -85.3% | OVCAR-4 ovarian -97.4% | SK-OV-3 ovarian -85.6% | IGROV1 ovarian -73.1% | OVCAR-3 ovarian -92.5% | HS 578T breast -37.6% | NCI/ADR-RES ovarian -71%

CC[n+]1ccc2c(c1)C(=O)c1nccc3c1c-2nc1ccccc13
active: SK-MEL-2 melanoma -34% | SN12C renal -75% | ACHN renal 6.37% | A498 renal -9.88% | CCRF-CEM leukemia 0.574% | MOLT-4 leukemia -30% | SR leukemia 5.79% | OVCAR-8 ovarian -11.9% | OVCAR-4 ovarian -67.7% | SK-OV-3 ovarian -9.56% | OVCAR-3 ovarian -14.6% | HS 578T breast -21.8%
inactive: EKVX NSCLC 11.2% | UO-31 renal 15.1% | TK-10 renal 18.7% | CAKI-1 renal 24.7% | RPMI-8226 leukemia 66.2% | OVCAR-5 ovarian 87.7% | IGROV1 ovarian 17.1% | NCI/ADR-RES ovarian 75.1%
